Compounds with a hit are over-represented: about 2.4% of the library has one in this group of screens.
M1 ag – human M1 muscarinic receptor agonism; P11229; CHO-K1 hM1, Fluo-8 calcium fluorescence, agonist mode; 0% DMSO, 100% acetylcholine EC100; activation, % at 3 µM; 360,000 tested, 0.33% active;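 active = activation above the run's mean compound activation plus 3 SD, cut at about 16% in these data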;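 also: peak over basal fluorescence ratio within a 140 s kinetic read after compound addition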
Target sequence (P11229 whole entry, looked up): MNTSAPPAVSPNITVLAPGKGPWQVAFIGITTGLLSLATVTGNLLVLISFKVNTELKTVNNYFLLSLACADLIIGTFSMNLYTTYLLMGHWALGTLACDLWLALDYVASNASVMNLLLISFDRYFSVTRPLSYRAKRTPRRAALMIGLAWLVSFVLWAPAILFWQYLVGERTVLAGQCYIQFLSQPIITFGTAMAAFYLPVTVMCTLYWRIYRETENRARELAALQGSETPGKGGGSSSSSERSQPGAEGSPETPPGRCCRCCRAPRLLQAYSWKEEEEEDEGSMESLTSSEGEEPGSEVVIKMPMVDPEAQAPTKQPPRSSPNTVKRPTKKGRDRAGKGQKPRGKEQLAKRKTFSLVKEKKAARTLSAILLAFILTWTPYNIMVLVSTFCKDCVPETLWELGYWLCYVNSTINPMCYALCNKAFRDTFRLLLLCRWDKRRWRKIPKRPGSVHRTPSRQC
M1 PAM parental – counter-screen for M1 PAMs: effect in parental CHO-K1 cells | ATP EC20, Fluo-8 calcium fluorescence; 0% at ATP EC20, 100% at ATP max | activation, % at 3 µM | 360,000 tested, 0.02% active;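 active = activation above the run cutoff, the mean activation of all test compounds plus 3 SD, cut at about 40% in these data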;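 also: peak over basal fluorescence ratio in a 140 s read after ATP addition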
M1 ag parental – counter-screen for M1 agonists: effect in parental CHO-K1 cells; Fluo-8 calcium fluorescence; scaled to maximal ATP response, vehicle zero; activation, % at 3 µM; 360,000 tested, 0.48% active; AID 602248; in the data active = activation above about 15%;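 also: untransfected CHO-K1 host cells lacking M1 receptor as counterscreen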
CHO-K1 Ca antag – counter-screen for M1 antagonists: effect in parental CHO-K1 cells; 360,000 tested, 0.6% active; inhibition, % at 3 µM; ATP-induced calcium, Fluo-8 fluorescence;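 active = inhibition above a per-plate cutoff, the plate's mean sample inhibition plus 3 SD, cut at about 24% in these data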
CHRM1 antagonist – blocks human M1 muscarinic receptor | P11229 | CHO-K1 hM1, Fluo-8 calcium fluorescence, ACh EC80 antagonist | inhibition, % at 3 µM | 360,000 tested, 1.3% active | AID 588852;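 active = percent inhibition above its own plate's cutoff, namely the mean of that plate's compound wells plus 3 SD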;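 also: peak over basal fluorescence ratio during 140 s after agonist addition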
M1 PAM – potentiates human M1 receptor response to acetylcholine | P11229 | CHO-K1 hM1, Fluo-8 calcium fluorescence, ACh EC20; 0% = ACh EC20, 100% = maximal ACh | 360,000 tested, 0.088% active | activation, % at 3 µM; in the data active = activation above about 19%, passing the limit was not always enough
Numbers stand for hits; 0 = inactive.

SMILES	M1 ag	M1 PAM parental	M1 ag parental	CHO-K1 Ca antag	CHRM1 antagonist	M1 PAM
Cn1c2ccccc2c2n[nH]c(=S)nc21	0	0	15	0	0	0
Cc1ccc(NC(=O)Nc2ccccc2)cc1[N+](=O)[O-]	0	0	0	0	0	0
CCCOc1ccc(Cl)cc1CNc1ccccc1	0	0	0	0	0	0
CCCCN(C)CCCNC(=O)c1ccc2c(c1)N(CC)C(=O)c1ccccc1S2=O (stereo unspecified)	0	0	0	0	47	0
CCc1nc2ccc(C(=O)NCCNC(C)=O)cn2c1N(CCC(C)C)CCN(C)C	0	0	0	0	0	0
CC1CCCN(CC(=O)N2c3ccccc3Sc3ccccc32)C1 (stereo unspecified)	0	0	0	0	81.3	0
O=C(O)c1cn(Cc2ccccc2)c2ccc(Cl)cc2c1=O	47.0	0	0	0	0	0
CCOC(=O)c1c(C)sc2c1N(C(=O)CN(CC)CC)c1cc(Cl)ccc1S2	0	0	0	0	0	0
COc1ccc(C(=O)c2cn[nH]c2-c2ccc(C)cc2O)cc1	0	0	0	0	0	0
O=[N+]([O-])c1cccc(S(=O)(=O)N2CCN(S(=O)(=O)N3CCCCCC3)CC2)c1	0	0	0	0	0	0
O=C(c1cc(=O)[nH]c2ccccc12)N1CCN(S(=O)(=O)c2ccc3ccccc3c2)CC1	0	0	0	26	0	0
CC(C)n1c(CCC(=O)O)ccc1-c1ccccc1	0	0	0	0	22	0
Cc1cccc(NC(=O)c2ccc(S(=O)(=O)N3CCN(C)CC3)cc2)c1C	0	0	0	0	0	0
CN(C)CCCN(Cc1ccccc1)C(=S)Nc1ccc(OC(F)F)cc1	0	0	0	0	55.0	0
CC(C)N(Cc1nc(-c2ccccc2)no1)C(=O)C(C)(C)C	0	0	0	0	0	0
NS(=O)(=O)c1ccc(CCNC(=O)CNC(=O)c2ccc(F)cc2)cc1	0	0	0	0	0	0
Cc1oc(C(C)(C)C)cc1-c1cc(NC(=O)c2ccc([N+](=O)[O-])cc2)n[nH]1	0	0	0	0	0	0
COCCCNc1ccn2nc(-c3cccc(OCc4ccccc4)c3)cc2n1	0	0	0	0	27	0
COC(=O)c1ccc(/C=N/OCC(=O)NC2CCCCCCC2)cc1	0	0	0	0	0	0
O=C(N/N=C/c1ccccc1[N+](=O)[O-])c1ccncc1	0	0	0	0	0	26
CCCCN(CCCC)c1cn[nH]c(=O)c1Cl	0	0	0	0	27	0
COc1ccccc1NS(=O)(=O)c1cccc(NC(=O)Nc2ccc(Cl)cc2)c1	0	0	0	38.1	44.0	0
CCCCOc1ncnc2c1[nH]c1ccc(F)cc12	0	0	16.0	28.3	0	0
CCn1c2ccccc2c2nnc(SCC(=O)Nc3c(C)n(C)n(-c4ccccc4)c3=O)nc21	0	0	0	0	0	0
CC(=O)OCCCN(C)CC/C=C1/c2ccccc2CSc2ccccc21	0	0	0	0	74.5	0
SMILES	M1 ag	M1 PAM parental	M1 ag parental	CHO-K1 Ca antag	CHRM1 antagonist	M1 PAM
CC12CCC(=O)C=C1CCC1C2CCC2(C)C(C(=O)CO)CC(O)C12 (stereo unspecified)	0	0	0	0	0	0
CC(=O)c1ccc(C(=O)NC2CCCN(Cc3ccccc3F)C2)cc1 (stereo unspecified)	0	0	0	0	0	0
O=C(Nc1ccc2c(c1)OCCO2)c1cccc(Cl)c1Cl	0	0	0	0	0	0
CC12CCC(=O)C=C1CCC1C2CCC2(C)C(c3csc(N)n3)CCC12 (stereo unspecified)	0	0	0	0	79	0
Cc1nc2c(OCc3ccc(C#N)cc3)cccn2c1N(C)C(=O)CCC1CCCC1	0	0	0	0	39.6	0
O=C(NCc1cccnc1)c1cc(Sc2ccccc2Cl)nc2ccccc12	0	0	0	0	0	0
COc1ccc(CNC(=O)Cn2cc([N+](=O)[O-])cn2)cc1	0	0	0	57	0	0
Cc1nnc(OCc2nc3ccccc3n2C)c2ccccc12	0	0	0	25	0	0
COCC(C)Nc1ncnc2c1cnn2-c1ccc(Cl)cc1 (stereo unspecified)	0	0	0	0	0	0
C(=C\c1ccccc1)/CN1CCN(C(c2nnnn2-c2ccc3c(c2)OCCO3)C2CC2)CC1 (stereo unspecified)	0	0	0	0	0	0
O=C(N/N=C\c1c(O)ccc2ccccc12)c1cncc(Br)c1	41.8	0	39.4	0	0	0
CCC1Oc2ccc(C)cc2N(CC(=O)N(Cc2cccnc2)Cc2ccc(C)o2)C1=O (stereo unspecified)	0	0	0	0	0	0
O=C(C1CCN(S(=O)(=O)c2cccc3nsnc23)CC1)N1CCn2c1nc1ccccc12	17	0	0	0	0	0
COC(=O)c1c(NC(=O)CC2SC(N)=NC2=O)sc2c1CCC(C(C)(C)C)C2 (stereo unspecified)	0	0	0	0	0	0
O=c1[nH]c2ccc(S(=O)(=O)N3CCC(Cc4ccccc4)CC3)cc2o1	0	0	0	24	0	0
CN1CCN(c2ccccc2/C=C2/C(=O)Nc3ccccc32)CC1	0	0	0	0	88.7	0
O=C(NC(NC(=S)Nc1ccc(Cl)cc1)C(Cl)(Cl)Cl)c1ccco1 (stereo unspecified)	0	0	0	0	0	0
Nc1c(C(=O)NCCN2CCOCC2)c2nc3ccccc3nc2n1-c1cccc(F)c1	0	0	0	0	0	0
Cc1nn(-c2ccccc2)c(C)c1C(=O)OC(C)C(=O)NC1CCCCC1C (stereo unspecified)	0	0	0	0	30	0
Fc1ccc(OCCOCCN2CCCC2)cc1	0	0	0	0	0	0
CCOCCC(=O)Nc1ccc2c(c1)c(=O)n(C)n2Cc1cccc(C(F)(F)F)c1	0	0	0	0	0	32
CCC[C@@H](CN1CCC[C@H]1CN1C(N)=NC[C@H]1CC(C)C)N1C[C@@H]([C@H](C)CC)N(CCc2ccc(Cl)c(Cl)c2)C1=N	0	0	0	0	38	0
COc1ccc(C2=CSC3=NCCN23)cc1OC	0	0	0	0	0	0
Cc1ccc(NC(=O)CN(C)C(=O)C(C)OC(=O)c2ccccc2NCCO)cc1 (stereo unspecified)	0	0	0	0	0	27.5
CCCN1C(=O)/C(=C/c2ccc(N3CCOCC3)cc2)NC1=S	0	0	24	0	0	0
CC(C(=O)NC1=NCCS1)(C(F)(F)F)C(F)(F)F	0	0	0	0	0	0
CCN(C(=O)CSc1nnc(-c2ccco2)n1Cc1ccccc1)C1CCS(=O)(=O)C1 (stereo unspecified)	0	0	0	0	0	27
CCn1ccnc1CN1CCc2c([nH]c3ccccc23)C1C(C)(C)C (stereo unspecified)	0	0	23	0	0	0

High-throughput results deposited in PubChem by The Scripps Research Institute Molecular Screening Center.
